Measurements reported in PubChem BioAssay (EPA / NIEHS).
Results filed as inconclusive are left out. Activity calls are given as the source filed them. The calls were made as follows, unless noted: active = hit-call score of the fitted dose curve at least 0.9, where 1 is the maximum; inactive = score below 0.9.

Columns and labels:
[1] = BSK_3C_VCAM1: BioMAP Diversity Plus: 3C Assay for Vascular cell adhesion molecule 1 (VCAM1) Biomarker Activity (AID 2282999); conditions: BioMAP 3C HUVEC, VCAM1 ELISA, cytokine-stimulated; actives raise or lower the signal
In short: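 Vascular primary endothelium (human umbilical vein) was exposed to chemicals and assayed 24 h later. VCAM-1 levels came from ELISA, with DMSO serving as baseline for bidirectional fitting.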

[2] = BSK_4H_Eotaxin3: BioMAP Diversity Plus: 4H Assay for Eotaxin 3 Biomarker Activity (AID 2283000); conditions: primary human endothelial cells (HUVEC); actives raise or lower the signal
In short: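 Human umbilical vein endothelial cells (BSK_4H system) dosed with test chemical; Eotaxin-3 (CCL26) measured by ELISA 24 h after dosing. Bidirectional curve fitting relative to DMSO negative control as baseline.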

[3] = read-out: Intercellular Adhesion Molecule 1 (ICAM1), ICAM1 (gene 3383); assay: BSK_3C_ICAM1: BioMAP Diversity Plus: 3C Assay for Intercellular Adhesion Molecule 1 (ICAM1) Biomarker Activity (AID 2283003); conditions: primary human endothelial cells (HUVEC); actives raise or lower the signal
In short: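 ELISA read-out of ICAM-1; HUVEC (primary human), 3C system, 24 h post-dosing; bidirectional fit vs DMSO baseline.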

[4] = BSK_3C_Proliferation: Cell Proliferation Assessment in the BioMAP Diversity Plus: 3C Assay (AID 2283006); conditions: primary human endothelial cells (HUVEC);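 as to AC50: potency may reflect either rise or fall in cell number versus DMSO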
In short: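 HUVEC, sub-confluent; 48 h chemical exposure; 10% TCA fix, 0.1% SRB stain, A560 total protein. Gain or loss of signal fitted both directions vs DMSO control.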

[5] = molecular target: Peroxisome proliferator-activated receptor gamma (Homo sapiens) (UniProt P37231); assay: ATG_PPARg_TRANS: Attagene TRANS-FACTORIAL HepG2 Assay for human Peroxisome Proliferator-activated Receptor-gamma (PPARg) (AID 2283007; active = hit-call score of the fitted dose curve at least 0.9, where 1 is the maximum)
In short: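 Transient transfection of HepG2 with GAL4-UAS-driven reporter units; chemical dosing 24 h; total RNA → oligo(dT) RT → PCR with reporter primers → 6-FAM primer extension → HpaI digest 2 h 37 C → capillary electrophoresis. Positive direction vs DMSO.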

[6] = molecular target: Nuclear receptor subfamily 1 group I member 2 (Homo sapiens) (UniProt O75469); assay: ATG_PXR_TRANS: Attagene TRANS-FACTORIAL HepG2 Assay for human Pregnane X Receptor (PXR) (AID 2283008; active = hit-call score of the fitted dose curve at least 0.9, where 1 is the maximum)
In short: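 Trans-factorial format: exogenous NR-Gal4 fusion activity, not endogenous factor, in transfected human HepG2 liver cells. After 24 h dosing, RNA isolated, reverse-transcribed, amplified and resolved by capillary electrophoresis; induction scored versus DMSO.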

[7] = molecular target: human RAR-related Orphan Receptor gamma (RORg), RORC (gene 6097) (UniProt P51449); assay: ATG_RORg_TRANS: Attagene TRANS-FACTORIAL HepG2 Assay for human RAR-related Orphan Receptor gamma (RORg) (AID 2283011; active = hit-call score of the fitted dose curve at least 0.9, where 1 is the maximum)
In short: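 Reporter transcripts from a transfected RORg-GAL4 chimera in HepG2 cells were quantified 24 h after dosing by RT-PCR, 6-FAM labelling, HpaI digestion and capillary electrophoresis; increases over DMSO baseline were fitted.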

[8] = molecular target: Retinoic acid receptor RXR-alpha (Homo sapiens) (UniProt P19793); assay: ATG_RXRa_TRANS: Attagene TRANS-FACTORIAL HepG2 Assay for human Retinoid X Receptor alpha (RXRa) (AID 2283012; active = hit-call score of the fitted dose curve at least 0.9, where 1 is the maximum)
In short: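 Read-out: fluorescent reporter-transcript fragments quantified by capillary electrophoresis after RT-PCR. Transiently transfected HepG2 cells carrying GAL4-UAS reporters and NR-GAL4 chimeras were exposed to chemical for 24 h; activity scored as increase over DMSO.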

[9] = molecular target: human Thyroid Receptor alpha (THRa1), THRA (gene 7067) (UniProt P10827); assay: ATG_THRa1_TRANS: Attagene TRANS-FACTORIAL HepG2 Assay for human Thyroid Receptor alpha (THRa1) (AID 2283014; active = hit-call score of the fitted dose curve at least 0.9, where 1 is the maximum)
In short: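 Transcripts from GAL4-UAS-driven reporters, measured after 24 h compound exposure by RT-PCR plus capillary electrophoresis of 6-FAM-labeled fragments, were fitted for gain of signal relative to DMSO. Cells: transiently transfected HepG2 expressing NR-Gal4 chimeras.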

[10] = read-out: E-selectin (Homo sapiens) (UniProt P16581); assay: BSK_3C_Eselectin: BioMAP Diversity Plus: 3C Assay for Eselectin Biomarker Activity (AID 2283015); conditions: primary human endothelial cells (HUVEC); actives raise or lower the signal
In short: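 E-selectin ELISA readout, fitted bidirectionally relative to DMSO, taken 24 h post-dosing in HUVEC cultures of the 3C system. Overt cytotoxicity tracked with sulforhodamine B staining of parallel wells.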

[11] = read-out: Interleukin-1 alpha (IL1a), IL1A (gene 3552); assay: BSK_BE3C_IL1a: BioMAP Diversity Plus: BE3C Assay for Interleukin-1 alpha (IL1a) Biomarker Activity (AID 2283016); conditions: primary human bronchial epithelial cells; actives raise or lower the signal
In short: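 ELISA read-out of IL-1a from human lung bronchial epithelial primary cells, 24 h post-dose. Gain or loss of signal fitted relative to DMSO negative control.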

[12] = read-out: Monocyte Chemoattractant Protein-1 (MCP1), CCL2 (gene 6347); assay: BSK_3C_MCP1: BioMAP Diversity Plus: 3C Assay for Monocyte Chemoattractant Protein-1 (MCP1) Biomarker Activity (AID 2283017); conditions: primary human endothelial cells (HUVEC); actives raise or lower the signal
In short: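 MCP-1 was measured by ELISA 24 h after dosing in primary HUVEC 3C cultures and fitted in both directions relative to DMSO; cytotoxicity was checked by SRB total-protein staining in parallel wells.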

[13] = read-out: Monocyte Chemoattractant Protein-1 (MCP1), CCL2 (gene 6347); assay: BSK_4H_MCP1: BioMAP Diversity Plus: 4H Assay for Monocyte Chemoattractant Protein-1 (MCP1) Biomarker Activity (AID 2283018); conditions: primary human endothelial cells (HUVEC); actives raise or lower the signal
In short: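 HUVEC primary cells, 24 h post-dose, MCP-1 by ELISA. Gain or loss of signal fitted bidirectionally vs DMSO baseline. Cytotoxicity: SRB stain (0.1% after 10% TCA fixation), read 560 nm, parallel cultures.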

[14] = molecular target: human Peroxisome Proliferator-activated Receptor delta (PPARd), PPARD (gene 5467) (UniProt Q03181); assay: ATG_PPARd_TRANS: Attagene TRANS-FACTORIAL HepG2 Assay for human Peroxisome Proliferator-activated Receptor delta (PPARd) (AID 2283002; active = hit-call score of the fitted dose curve at least 0.9, where 1 is the maximum)
In short: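 Multiplexed trans-activation format: HepG2 liver cells expressing exogenous NR-Gal4 chimeras and GAL4-UAS reporters were exposed for 24 h. Reporter mRNA was detected by RT-PCR with capillary electrophoresis fluorescence; activity fitted as gain of signal relative to DMSO.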

[15] = molecular target: human RAR-related Orphan Receptor beta (RORb), RORB (gene 6096) (UniProt Q92753); assay: ATG_RORb_TRANS: Attagene TRANS-FACTORIAL HepG2 Assay for human RAR-related Orphan Receptor beta (RORb) (AID 2283010; active = hit-call score of the fitted dose curve at least 0.9, where 1 is the maximum)
In short: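 HepG2, transient MRTU transfection (GAL4-UAS reporters, exogenous NR-Gal4 chimeras); 24 h compound exposure; total RNA → RT-PCR → 6-FAM primer extension → HpaI digest → CE fluorescence. Positive direction vs DMSO baseline.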

[16] = molecular target: human Retinoic Acid Receptor beta (RARb), RARB (gene 5915) (UniProt P10826); assay: ATG_RARb_TRANS: Attagene TRANS-FACTORIAL HepG2 Assay for human Retinoic Acid Receptor beta (AID 2283004; active = hit-call score of the fitted dose curve at least 0.9, where 1 is the maximum)
In short: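 Induction of reporter mRNA from a chimeric RARb-Gal4 construct was measured by RT-PCR, FAM labelling, HpaI digestion and capillary electrophoresis. Measurements followed 24 h compound treatment of transiently transfected human HepG2 liver cells, with DMSO as baseline.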

[17] = molecular target: human Retinoid X Receptor beta (RXRb), RXRB (gene 6257) (UniProt P28702); assay: ATG_RXRb_TRANS: Attagene TRANS-FACTORIAL HepG2 Assay for human Retinoid X Receptor beta (RXRb) (AID 2283013; active = hit-call score of the fitted dose curve at least 0.9, where 1 is the maximum)
In short: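 Read-out: reporter mRNA induction via RT-PCR plus capillary electrophoresis fluorescence, analysed as signal increase relative to DMSO. Cells were human HepG2, transiently transfected with GAL4-UAS reporter constructs and chimeric receptor-Gal4 fusions, dosed for 24 h.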

[18] = molecular target: human Peroxisome Proliferator-activated Receptor alpha (PPARa), PPARA (gene 5465) (UniProt Q07869); assay: ATG_PPARa_TRANS: Attagene TRANS-FACTORIAL HepG2 Assay for human Peroxisome Proliferator-activated Receptor alpha (PPARa) (AID 2283001; active = hit-call score of the fitted dose curve at least 0.9, where 1 is the maximum)
In short: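 Exposure: 24 h, transiently transfected HepG2 cells. Endpoint: GAL4-UAS reporter mRNA, RT-PCR with capillary electrophoresis fluorescence. Baseline: DMSO; increases fitted.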

[19] = molecular target: Retinoic acid receptor alpha (Homo sapiens) (UniProt P10276); assay: ATG_RARa_TRANS: Attagene TRANS-FACTORIAL HepG2 Assay for human Retinoic Acid Receptor alpha (RARa) (AID 2283005; active = hit-call score of the fitted dose curve at least 0.9, where 1 is the maximum)
In short: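 HepG2 cells transiently transfected with multiple reporter units expressing chimeric RARα-GAL4 fusion, with GAL4-UAS-driven reporters. After 24 h compound exposure, reporter mRNA induction quantified by RT-PCR and capillary electrophoresis with fluorescent labeling; gain-of-signal fitted relative to DMSO control.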

[20] = molecular target: human Retinoic Acid Receptor gamma (RARg), RARG (gene 5916) (UniProt P13631); assay: ATG_RARg_TRANS: Attagene TRANS-FACTORIAL HepG2 Assay for human Retinoic Acid Receptor gamma (RARg) (AID 2283009; active = hit-call score of the fitted dose curve at least 0.9, where 1 is the maximum)
In short: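 Readout: reporter transcript levels via RT-PCR, 6-FAM primer-extension labelling, HpaI digestion and capillary electrophoresis. Cells: HepG2 carrying transfected RARg-GAL4 chimera plus UAS reporter set. Dosing 24 h; DMSO negative control.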

Measured: AC50

Sequence of human Peroxisome Proliferator-activated Receptor delta (PPARd), PPARD (gene 5467) (Q03181 whole entry, looked up, the tested form may be a part): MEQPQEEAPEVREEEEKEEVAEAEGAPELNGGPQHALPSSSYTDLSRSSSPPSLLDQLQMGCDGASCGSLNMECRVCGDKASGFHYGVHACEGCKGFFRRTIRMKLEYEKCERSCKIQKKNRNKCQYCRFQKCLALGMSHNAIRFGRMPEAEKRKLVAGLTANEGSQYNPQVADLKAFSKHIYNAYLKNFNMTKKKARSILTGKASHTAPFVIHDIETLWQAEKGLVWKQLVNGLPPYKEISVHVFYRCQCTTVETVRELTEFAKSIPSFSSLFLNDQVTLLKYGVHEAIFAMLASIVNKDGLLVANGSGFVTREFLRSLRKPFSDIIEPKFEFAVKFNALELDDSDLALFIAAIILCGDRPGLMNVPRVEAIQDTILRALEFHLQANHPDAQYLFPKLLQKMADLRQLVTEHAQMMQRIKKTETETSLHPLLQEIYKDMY
Sequence of Retinoic acid receptor RXR-alpha (Homo sapiens) (P19793 whole entry, looked up, the tested form may be a part): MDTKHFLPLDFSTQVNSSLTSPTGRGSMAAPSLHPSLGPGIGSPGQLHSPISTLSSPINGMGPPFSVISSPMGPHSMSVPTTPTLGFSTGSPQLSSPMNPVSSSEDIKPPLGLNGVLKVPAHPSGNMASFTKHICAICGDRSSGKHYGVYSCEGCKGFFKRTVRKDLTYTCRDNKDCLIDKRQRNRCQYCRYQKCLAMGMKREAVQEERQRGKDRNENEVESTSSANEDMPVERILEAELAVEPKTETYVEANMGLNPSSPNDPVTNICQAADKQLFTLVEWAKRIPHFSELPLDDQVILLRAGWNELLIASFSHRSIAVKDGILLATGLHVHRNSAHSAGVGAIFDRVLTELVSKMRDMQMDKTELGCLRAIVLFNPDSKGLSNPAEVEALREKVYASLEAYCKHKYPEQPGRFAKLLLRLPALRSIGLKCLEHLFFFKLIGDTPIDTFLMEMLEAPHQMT
Sequence of human RAR-related Orphan Receptor gamma (RORg), RORC (gene 6097) (P51449 whole entry, looked up, the tested form may be a part): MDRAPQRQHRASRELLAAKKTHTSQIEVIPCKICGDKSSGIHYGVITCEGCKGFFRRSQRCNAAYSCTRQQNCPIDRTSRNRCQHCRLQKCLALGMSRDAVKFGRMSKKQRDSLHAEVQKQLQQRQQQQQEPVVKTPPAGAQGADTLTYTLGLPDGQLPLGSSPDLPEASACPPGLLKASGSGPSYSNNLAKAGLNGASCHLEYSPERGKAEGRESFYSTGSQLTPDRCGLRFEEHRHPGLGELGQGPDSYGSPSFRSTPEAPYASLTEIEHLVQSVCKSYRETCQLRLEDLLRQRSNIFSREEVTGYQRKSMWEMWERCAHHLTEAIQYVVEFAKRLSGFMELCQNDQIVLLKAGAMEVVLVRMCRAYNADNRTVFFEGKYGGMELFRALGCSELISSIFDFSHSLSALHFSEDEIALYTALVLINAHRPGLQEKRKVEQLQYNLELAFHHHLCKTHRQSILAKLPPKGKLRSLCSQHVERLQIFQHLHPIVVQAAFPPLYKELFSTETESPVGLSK
Sequence of human Thyroid Receptor alpha (THRa1), THRA (gene 7067) (P10827 whole entry, looked up, the tested form may be a part): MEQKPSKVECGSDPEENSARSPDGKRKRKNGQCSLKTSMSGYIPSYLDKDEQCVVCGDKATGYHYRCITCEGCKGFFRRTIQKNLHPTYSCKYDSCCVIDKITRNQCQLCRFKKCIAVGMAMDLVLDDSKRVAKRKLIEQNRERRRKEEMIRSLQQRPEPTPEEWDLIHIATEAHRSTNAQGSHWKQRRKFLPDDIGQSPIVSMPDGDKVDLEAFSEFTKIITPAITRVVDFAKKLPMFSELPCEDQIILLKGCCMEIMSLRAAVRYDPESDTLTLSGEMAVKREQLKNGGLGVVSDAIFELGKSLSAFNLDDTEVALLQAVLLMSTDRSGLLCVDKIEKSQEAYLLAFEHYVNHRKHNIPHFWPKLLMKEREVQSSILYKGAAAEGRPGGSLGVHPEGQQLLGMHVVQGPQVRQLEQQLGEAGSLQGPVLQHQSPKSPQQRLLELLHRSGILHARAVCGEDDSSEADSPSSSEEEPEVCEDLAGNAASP
Sequence of E-selectin (Homo sapiens) (P16581 whole entry, looked up): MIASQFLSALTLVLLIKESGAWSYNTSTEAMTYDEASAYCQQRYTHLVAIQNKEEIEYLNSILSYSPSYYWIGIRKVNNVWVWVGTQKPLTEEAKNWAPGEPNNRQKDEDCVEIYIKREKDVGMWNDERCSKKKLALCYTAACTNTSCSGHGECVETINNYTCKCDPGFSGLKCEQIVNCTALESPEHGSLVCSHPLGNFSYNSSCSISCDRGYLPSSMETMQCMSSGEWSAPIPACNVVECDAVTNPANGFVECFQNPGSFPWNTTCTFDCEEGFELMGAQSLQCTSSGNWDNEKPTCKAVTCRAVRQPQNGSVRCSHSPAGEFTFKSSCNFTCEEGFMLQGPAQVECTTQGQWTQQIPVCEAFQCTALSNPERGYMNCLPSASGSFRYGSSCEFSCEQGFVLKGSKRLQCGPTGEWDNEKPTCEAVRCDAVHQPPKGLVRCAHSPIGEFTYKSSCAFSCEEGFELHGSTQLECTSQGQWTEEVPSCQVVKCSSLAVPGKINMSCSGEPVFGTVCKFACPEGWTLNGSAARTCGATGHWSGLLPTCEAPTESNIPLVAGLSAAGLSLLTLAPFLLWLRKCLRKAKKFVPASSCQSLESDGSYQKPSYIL
Sequence of Peroxisome proliferator-activated receptor gamma (Homo sapiens) (P37231 whole entry, looked up, the tested form may be a part): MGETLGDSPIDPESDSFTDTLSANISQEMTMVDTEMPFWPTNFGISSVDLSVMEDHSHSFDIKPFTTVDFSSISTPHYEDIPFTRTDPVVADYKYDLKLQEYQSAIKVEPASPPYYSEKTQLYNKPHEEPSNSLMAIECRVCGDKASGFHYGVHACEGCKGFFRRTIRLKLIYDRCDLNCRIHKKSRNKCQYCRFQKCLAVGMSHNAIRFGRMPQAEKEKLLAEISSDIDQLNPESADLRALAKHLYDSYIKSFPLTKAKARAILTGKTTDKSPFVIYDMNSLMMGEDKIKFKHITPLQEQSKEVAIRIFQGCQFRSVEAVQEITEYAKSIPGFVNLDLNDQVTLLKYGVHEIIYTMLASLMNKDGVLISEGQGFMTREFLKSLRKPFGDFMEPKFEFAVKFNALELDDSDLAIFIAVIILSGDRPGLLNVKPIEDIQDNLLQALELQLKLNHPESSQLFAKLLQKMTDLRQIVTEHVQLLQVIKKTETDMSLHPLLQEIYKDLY
Sequence of Nuclear receptor subfamily 1 group I member 2 (Homo sapiens) (O75469 whole entry, looked up, the tested form may be a part): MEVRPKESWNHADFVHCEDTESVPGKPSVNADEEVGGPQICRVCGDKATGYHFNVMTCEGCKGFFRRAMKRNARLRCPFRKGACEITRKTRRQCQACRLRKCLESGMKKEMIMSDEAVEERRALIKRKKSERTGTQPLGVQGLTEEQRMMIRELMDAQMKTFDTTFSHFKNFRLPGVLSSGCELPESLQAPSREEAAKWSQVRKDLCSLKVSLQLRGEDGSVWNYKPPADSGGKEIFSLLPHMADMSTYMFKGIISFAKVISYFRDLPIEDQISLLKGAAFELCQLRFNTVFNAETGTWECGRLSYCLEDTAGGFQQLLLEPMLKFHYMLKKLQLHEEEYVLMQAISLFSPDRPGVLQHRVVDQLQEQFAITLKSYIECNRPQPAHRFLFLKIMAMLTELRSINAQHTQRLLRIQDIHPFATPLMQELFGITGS
Sequence of human RAR-related Orphan Receptor beta (RORb), RORB (gene 6096) (Q92753 whole entry, looked up, the tested form may be a part): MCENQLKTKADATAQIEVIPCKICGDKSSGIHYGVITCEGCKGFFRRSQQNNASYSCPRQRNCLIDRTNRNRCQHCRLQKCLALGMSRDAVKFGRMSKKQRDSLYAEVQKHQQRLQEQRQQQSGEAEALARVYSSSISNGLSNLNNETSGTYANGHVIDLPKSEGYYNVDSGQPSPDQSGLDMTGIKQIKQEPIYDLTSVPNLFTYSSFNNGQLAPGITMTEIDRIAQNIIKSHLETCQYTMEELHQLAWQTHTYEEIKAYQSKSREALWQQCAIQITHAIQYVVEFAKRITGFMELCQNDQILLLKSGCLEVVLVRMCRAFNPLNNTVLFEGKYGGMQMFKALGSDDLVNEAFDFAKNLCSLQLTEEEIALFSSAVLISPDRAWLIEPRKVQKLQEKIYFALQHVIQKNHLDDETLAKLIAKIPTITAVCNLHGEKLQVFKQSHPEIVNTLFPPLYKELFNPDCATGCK
Sequence of human Retinoid X Receptor beta (RXRb), RXRB (gene 6257) (P28702 whole entry, looked up, the tested form may be a part): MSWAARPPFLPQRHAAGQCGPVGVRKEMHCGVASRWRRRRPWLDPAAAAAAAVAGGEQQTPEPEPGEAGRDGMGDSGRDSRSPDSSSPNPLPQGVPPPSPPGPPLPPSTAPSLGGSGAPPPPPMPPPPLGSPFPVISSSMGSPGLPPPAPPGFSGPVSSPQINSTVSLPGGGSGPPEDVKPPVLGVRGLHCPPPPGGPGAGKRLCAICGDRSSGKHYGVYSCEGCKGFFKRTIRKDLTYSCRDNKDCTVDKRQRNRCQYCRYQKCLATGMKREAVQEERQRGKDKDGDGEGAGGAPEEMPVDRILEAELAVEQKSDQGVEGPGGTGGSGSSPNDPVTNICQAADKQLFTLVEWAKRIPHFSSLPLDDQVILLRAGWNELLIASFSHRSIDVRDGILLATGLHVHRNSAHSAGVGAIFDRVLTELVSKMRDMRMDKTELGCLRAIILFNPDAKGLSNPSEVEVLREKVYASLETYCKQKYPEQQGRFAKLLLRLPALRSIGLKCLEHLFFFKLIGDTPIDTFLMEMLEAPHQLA
Sequence of human Retinoic Acid Receptor gamma (RARg), RARG (gene 5916) (P13631 whole entry, looked up, the tested form may be a part): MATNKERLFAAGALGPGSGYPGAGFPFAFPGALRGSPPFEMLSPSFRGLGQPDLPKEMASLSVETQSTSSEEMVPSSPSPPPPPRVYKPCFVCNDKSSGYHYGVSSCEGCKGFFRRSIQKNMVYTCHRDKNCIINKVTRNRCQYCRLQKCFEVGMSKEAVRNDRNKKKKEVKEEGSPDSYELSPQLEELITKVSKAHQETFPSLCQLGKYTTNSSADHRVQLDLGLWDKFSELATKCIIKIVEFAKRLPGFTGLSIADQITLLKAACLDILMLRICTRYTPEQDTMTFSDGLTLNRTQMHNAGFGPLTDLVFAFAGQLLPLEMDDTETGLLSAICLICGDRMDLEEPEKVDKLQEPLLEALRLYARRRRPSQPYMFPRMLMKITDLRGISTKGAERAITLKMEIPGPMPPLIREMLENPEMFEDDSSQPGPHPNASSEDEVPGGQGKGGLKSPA

CC(Cl)(Cl)C(=O)O
not listed: [14] | [15] | [16] | [17] | [18] | [19] | [20]
inactive: all other assays above

O=C(O)C(Cl)Cl
not listed: [6] | [15] | [16] | [17] | [18] | [19] | [20]
inactive: all other assays above

CCOP(=S)(S)OCC
active: [4] 20.9 µM
not listed: [7] | [8] | [9] | [16] | [17] | [18] | [19] | [20]
inactive: all other assays above

CCCCC(CC)COP(=O)(Oc1ccccc1)Oc1ccccc1 (stereo not drawn)
inactive: [3] | [16] | [8] | [17]
active: [1] 20 µM | [2] 20 µM | [4] 7.38 µM | [5] 5.22 µM | [6] 0.296 µM | [10] 6.53 µM | [11] 8.12 µM | [12] 10.6 µM | [13] 7.85 µM

ClC(Cl)(Cl)c1ccccc1
inactive: [1] | [2] | [18] | [3] | [4] | [8] | [10] | [11] | [12] | [13]

CC(Cl)CN(C)C (stereo not drawn)
inactive: [1] | [2] | [14] | [3] | [4] | [15] | [8] | [10] | [11] | [12] | [13]

CCC(C)(C)c1ccc(O)cc1
active: [6] 7.92 µM | [17] 9.83 µM
not listed: [7] | [9] | [14] | [16] | [18] | [19] | [20]
inactive: all other assays above

COP(=O)(O)OC
active: [6] 27.2 µM
not listed: [8] | [14] | [15] | [16] | [17] | [18]
inactive: all other assays above

CCOP(=S)(OCC)SCSCC
active: [6] 9.51 µM
inactive: [1] | [2] | [3] | [4] | [5] | [8] | [10] | [11] | [12] | [13]

O=[N+]([O-])c1ccc(Cl)c(Cl)c1
active: [5] 16 µM
not listed: [6] | [7] | [14] | [16] | [17] | [18] | [19]
inactive: all other assays above
